The text below walks through data of PubChem BioAssay (Tox21).

Results filed as inconclusive are left out. Activity calls are given as the source filed them. Calls come from the whole dose curve.
% is set by controls: 0 for no effect and ±100 for the full control effect.

This assay is described as follows: qHTS assay to identify small molecule agonists or antagonists of the thyroid stimulating hormone receptor (TSHR) signaling pathway - wild type cell line counter screen (AID 1259384). The following applies: HEK293 wild type, cAMP HTRF counter-screen, stronger effect = higher value; series mostly up to 92.4 µM; cAMP activity change: at the top concentration. From the text:
U.S. Tox21 Program National Center for Advancing Translational Sciences [NCATS] NIH Chemical Genomics Center [NCGC] U.S. Environmental Protection Agency [EPA] National Institutes of Environmental Health Sciences [NIEHS] National Toxicology Program [NTP] U.S. Food and Drug Administration [FDA] Tox21 Assay Overview: TSHR is the receptor for thyrotropin (thyroid stimulating hormone or TSH), a member of the glycoprotein hormone family. TSH is released by the anterior pituitary gland and is the main regulator of thyroid gland growth and development. Upon binding circulating thyrotropin, a G-protein signal cascade activates adenylyl cyclase and […] cAMP concentration is increased. cAMP is a key second messenger involved extensively in cellular signal transduction pathways associated with the majority of G-protein coupled receptors (GPCRs). The activation of these GPCRs by neurotransmitters, lipids, nucleotides, peptides and hormones results in the activation or the inhibition of plasma membrane-bound adenylate cyclase through heterotrimeric G-proteins. A cell-based TSHR-Hek293 assay can be used to identify TSHR agonists. To eliminate the false positive compounds identified from screening a cell-based TSHR-Hek293 cell line, cAMP assay in a wild type Hek293 cells was used as a counter screening.
Tox21 Assay Protocol Summary: Hek293 cells (wild type) were dispensed at 800 cells/4 uL/well in 1536-well white plates using a Multidrop dispenser. After the assay plates were incubated at a 37 C/5% CO2 incubator for 18 hrs, 23 nL of compounds dissolved in DMSO, positive controls or DMSO only was transferred to the assay plate by a pin tool, followed by 1 ul medium containing Ro20-1724. After 30 min of incubation at room temperature, 2.5 ul/well of cAMP-d2 and 2.5 ul/well of anti-cAMP-cryptate were added respectively into the assay plates using a Flying Reagent Dispenser. The plates were incubated at room temperature for 1 hr. The fluorescence intensity in the plates was measured using an Envision plate reader. Each test compound was measured at 15 concentrations and in triplicates.
A general note: qHTS replaces the single test concentration by a dilution series.
`CC1(C)[C@@H]2CC[C@]3(C2)[C@@H]1C(=O)CCC3(C)C`: the “cAMP activity change” value was -0.697% (inactive).

Take `CC(C)CC(C)(C)C`: the “cAMP activity change” value is 0.641% (inactive).

`COC(=O)Cc1cccc2ccccc12`: the “cAMP activity change” value is -1.5% (inactive).

For `CCOC(OCC)OCC`, the “cAMP activity change” value is -2.35% (inactive).

`CC1=C(C)C(=O)C(CCCCC#CCCCC#CCO)=C(C)C1=O`: the “cAMP activity change” value was -2.91% [at 42.5 µM] (inactive).

For `Oc1ccc(Oc2ccccc2)cc1`, the “cAMP activity change” value is 8% (inactive).

Regarding `CCN(CCCCOC(=O)c1ccc(OC)c(OC)c1)C(C)Cc1ccc(OC)cc1` (stereo not given), the “cAMP activity change” value is 0.882% [at 42.5 µM] (inactive).

On to `CS(C)=O`, for which the “cAMP activity change” value was -0.314% (inactive).

On to `O=C(O)c1c2ccccc2cc2ccccc12`, for which the “cAMP activity change” value is -1.44% (inactive).

For `Cc1c(Cl)cccc1Nc1ccccc1C(=O)O`, the “cAMP activity change” value was 3.75% [at 42.5 µM] (inactive).

For `O=C(Cl)c1ccc(F)c(Cl)c1`, the “cAMP activity change” value is 5.97% (inactive).

As for `O=Cc1ccc([N+](=O)[O-])cc1`, the “cAMP activity change” value is -4.91% (inactive).

Regarding `Cc1c(Nc2ncccc2C(=O)O)cccc1C(F)(F)F`, the “cAMP activity change” value is 4.58% [at 42.5 µM] (inactive).

Regarding `O=C(O)c1cccc(C(=O)O)c1C(=O)O`, the “cAMP activity change” value was -0.181% (inactive).

Regarding `O=C1CCCN1CCO`, the “cAMP activity change” value was 3.06% (inactive).

With `CC(=O)Nc1cccc(N)c1`, the “cAMP activity change” value was -5.07% (inactive).

Consider `S=c1[nH][nH]c(=S)s1`, for which the “cAMP activity change” value was -0.529% (inactive).

`OCC(O)c1ccccc1` (stereo not given): the “cAMP activity change” value was -4.04% (inactive).

For the molecule `NCCOCCOCCN`, the “cAMP activity change” value was -1.17% (inactive).

Consider `O=C1c2ccccc2C(=O)c2c1ccc(O)c2O`, for which the “cAMP activity change” value is -25.2% [at 42.5 µM] (inactive).

With `CCCOC(C)=O`, the “cAMP activity change” value is 2.49% (inactive).

For the molecule `CCCCCCCCCCCCCCCCCCCl`, the cAMP activity change was -0.012% [at 8.39 µM] (inactive).

`CC(=O)c1ccc(Cl)c(Cl)c1Cl`: the “cAMP activity change” value is -0.501% (inactive).

`CC(O)CN` (stereo not given): the “cAMP activity change” value is 7.06% (inactive).

In the case of `N#CCCCC(C#N)CCC#N` (stereo not given), the “cAMP activity change” value was 3.64% (inactive).

As to `C/C(=C\C(C)CC(C)CC(C)C)C1CC(=O)OC1=O` (stereo not given), the “cAMP activity change” value is 3.42% (inactive).

As to `Nc1ccc(-c2ccc(F)cc2)cc1`, the “cAMP activity change” value was -8.45% (inactive).

As for `Nc1ccc(C(=O)Oc2ccccc2)c(O)c1`, the “cAMP activity change” value is -3.37% [at 42.5 µM] (inactive).

As to `c1ccc(CCNc2nc(-c3ccccc3)cs2)cc1`, the “cAMP activity change” value is 0.203% [at 42.5 µM] (inactive).

Regarding `CCCCCCCCCCCCN1CCOCC1`, the “cAMP activity change” value was -11.1% (inactive).

On to `CC(=O)OCC(=O)[C@@]1(O)CC[C@H]2[C@@H]3CCC4=CC(=O)C=C[C@]4(C)[C@@]3(F)[C@@H](O)C[C@@]21C`, for which the “cAMP activity change” value is -5.35% [at 42.5 µM] (inactive).

For `N#Cc1ccc(CC(=O)c2cccc(C(F)(F)F)c2)cc1`, the “cAMP activity change” value was -5.31% (inactive).

Take `Clc1cc(Cl)c2c(c1)N=C1CCCCCN1C2`: the “cAMP activity change” value was -1.37% [at 42.5 µM] (inactive).

Consider `CCN(CC)CC(=O)OCC(=O)[C@@]1(O)CC[C@H]2[C@@H]3CCC4=CC(=O)CC[C@]4(C)[C@H]3[C@@H](O)C[C@@]21C`, for which the “cAMP activity change” value was -2.32% [at 42.5 µM] (inactive).

Regarding `CCCCOC(=O)CC#N`, the “cAMP activity change” value was 3.39% (inactive).

For `CCCCCCCCCC(C)C=O` (stereo not given), the “cAMP activity change” value was -0.372% (inactive).

Regarding `NC(=O)c1cc[n+](CC2=C(C(=O)[O-])N3C(=O)[C@@H](NC(=O)Cc4cccs4)[C@H]3SC2)cc1`, the “cAMP activity change” value was -0.183% [at 42.5 µM] (inactive).

As for `O=C(OCCOCCOCCOC(=O)c1ccccc1)c1ccccc1`, the “cAMP activity change” value was -0.31% (inactive).

Turning to `CCc1ccc(C(=O)C(C)CN2CCCCC2)cc1` (stereo not given), the “cAMP activity change” value was 5.93% [at 42.5 µM] (inactive).

In the case of `CC(C(=O)O)c1ccc(/C=C2\CCCCC2=O)cc1` (stereo not given), the “cAMP activity change” value was 3.75% [at 42.5 µM] (inactive).
